The nature of experiment [1]: APR_HepG2_NuclearSize_24hr: Apredica 24-hour HepG2 Assay for Nuclear Size (AID 2282907). The note with it: high-content imaging, actives raise or lower the signal. The gist of the method: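 Nuclear size from Hoechst 33342-stained, formaldehyde-fixed HepG2 nuclei imaged by high-content microscopy, after 24 h dosing at ten concentrations from 0.39 to 200 uM in 0.5% DMSO; gain or loss relative to DMSO baseline.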

Experiment [2] is described as follows: APR_HepG2_CellLoss_24hr: Apredica 24-hour HepG2 Assay for Cell Loss (AID 2282908).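 For AC50: fit in both directions so a hit may be cell loss or gain.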 The note with it: high-content imaging. Put shortly:
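Nuclei stained with Hoechst 33342 after formaldehyde fixation (3.7%) were imaged at 20x to count cells. Exposure lasted 24 hr, at ten concentrations from 0.39 to 200 uM in duplicate, with 0.5% v/v DMSO. Fit bidirectional, relative to DMSO.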

A short description of experiment [3]: APR_HepG2_MicrotubuleCSK_24hr: Apredica 24-hour HepG2 Assay for Microtubule CSK Stabilty (AID 2282909). As to conditions: HepG2 microtubule cytoskeleton imaging, actives raise or lower the signal. The gist of the method:
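Fixed HepG2 cells were stained for alpha-tubulin and imaged after 24 hr exposure to ten concentrations spanning 0.39–200 uM in 0.5% DMSO. Signal change was fitted in both directions relative to DMSO; taxol was the positive control.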

The nature of experiment [4]: APR_HepG2_MitoticArrest_24hr: Apredica 24-hour HepG2 Assay for Mitotic Arrest (AID 2282910). As to conditions: high-content imaging, actives raise or lower the signal. The gist of the method: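 Treatment lasted 24 hr in the human HepG2 line at 0.39–200 uM, solvent held at 0.5% DMSO. Fixed cells were stained with Hoechst 33342 and anti-phospho-histone H3, imaged at 20x, and analysed by gain- or loss-of-signal fitting against DMSO.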

Experiment [5] in a line: APR_HepG2_MitoMembPot_24hr: Apredica 24-hour HepG2 Assay for Mitochondrial Membrane Potential (AID 2282911). The note with it: imaging, actives raise or lower the signal. Put shortly:
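HepG2 human liver cells were exposed 24 hr to compounds at 0.39–200 uM (final DMSO 0.5% v/v) in duplicate. MitoTracker Red CMXRos (250 nM, 30 min) was loaded before formaldehyde fixation; fluorescence was imaged by ArrayScan HCS and fitted bidirectionally versus DMSO.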

A short description of experiment [6]: APR_HepG2_MitoMass_24hr: Apredica 24-hour HepG2 Assay for Mitochondrial Mass (AID 2282912). As to conditions: high-content imaging, actives raise or lower the signal. Put shortly: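 Endpoint is MitoTracker Red CMXRos (250 nM, 30 min, pre-fixation) intensity from 20x high-content imaging, nuclei located by Hoechst. Human HepG2 cells received ten concentrations from 0.39 to 200 uM in 0.5% DMSO for 24 hr, duplicate wells. Bidirectional fit relative to DMSO.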

Experiment [7] is described as follows: APR_HepG2_p53Act_24hr: Apredica 24-hour HepG2 Assay for p53 Activation (AID 2282913).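 Note: p53 protein immunofluorescence averaged per cell in HepG2 with Hoechst nuclei.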 As to conditions: high-content imaging, actives raise or lower the signal. The gist of the method:
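HepG2 cells exposed 24 hr to compounds at 0.39–200 uM (10 concentrations, duplicate), final DMSO 0.5% v/v. After formaldehyde fixation and Triton permeabilization, p53 was immunolabeled (sheep anti-p53, Cy5 secondary) with Hoechst 33342 nuclear counterstain, then imaged by high-content fluorescence microscopy.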

The nature of experiment [8]: APR_HepG2_CellCycleArrest_72hr: Apredica 72-hour HepG2 Assay for Cell Cycle Arrest (AID 2282914). The note with it: high-content imaging, actives raise or lower the signal. The gist of the method: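 HepG2 cells were exposed to compounds at 0.39–200 uM (0.5% v/v DMSO final, duplicates) for 72 hr, fixed in 3.7% formaldehyde, permeabilized and stained with Hoechst 33342. Nuclear DNA content was quantified by high-content imaging; gain or loss of signal was fitted bidirectionally against DMSO.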

The nature of experiment [9]: APR_HepG2_CellLoss_72hr: Apredica 72-hour HepG2 Assay for Cell Loss (AID 2282915). The note with it: high-content imaging. Put shortly: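 HepG2 cells were exposed for 72 hr to compounds at 0.39–200 uM (ten concentrations, duplicate) in 0.5% v/v final DMSO. Nuclei were stained with Hoechst 33342 after 3.7% formaldehyde fixation, imaged at 20x, and counted; fits bidirectional versus DMSO.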

Experiment [10] in a line: APR_HepG2_P-H2AX_72hr: Apredica 72-hour HepG2 Assay for H2AX Phosphorylation (AID 2282916).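 Note: phospho-histone H2A.x immunostain intensity per cell marking DNA damage.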 The note with it: imaging, actives raise or lower the signal. The gist of the method: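 Phospho-histone H2A.x immunofluorescence, multiplexed with Hoechst and c-Jun, quantified by high-content imaging. Compounds applied to HepG2 for 72 h across ten concentrations (0.39–200 uM, 0.5% DMSO), in duplicate; DMSO baseline.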

Experiment [11] in a line: APR_HepG2_MitoMembPot_72hr: Apredica 72-hour HepG2 Assay for Mitochondrial Membrane Potential (AID 2282917). The note with it: imaging, actives raise or lower the signal. The gist of the method:
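HepG2 cells exposed 72 h to compounds at 0.39–200 uM (0.5% v/v DMSO, duplicates); MitoTracker Red CMXRos 250 nM loaded 30 min before 3.7% formaldehyde fixation, imaged by HCS fluorescence. Bidirectional fit versus DMSO.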

Experiment [12] in a line: APR_HepG2_MitoticArrest_72hr: Apredica 72-hour HepG2 Assay for Mitotic Arrest (AID 2282918). The note with it: high-content imaging, actives raise or lower the signal. Put shortly: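 HepG2 cells were exposed for 72 hr to compound at 0.39–200 uM (10 concentrations, duplicate) in 0.5% v/v DMSO, fixed in 3.7% formaldehyde, immunostained for phospho-histone H3 with Hoechst 33342 and imaged by high-content fluorescence; bidirectional fits versus DMSO.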

A short description of experiment [13]: APR_HepG2_MicrotubuleCSK_72hr: Apredica 72-hour HepG2 Assay for Microtubule CSK Stabilty (AID 2282919). As to conditions: HepG2 microtubule cytoskeleton, high-content imaging, actives raise or lower the signal. The gist of the method: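 Ten-point dosing (0.39–200 uM, 0.5% DMSO) of HepG2 for 72 hr, with taxol as the cytoskeletal positive control. The cells were formaldehyde-fixed and then stained with alpha-tubulin/Cy5 and Hoechst. Imaging at 20x used a −2 um Z offset for tubulin.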

The nature of experiment [14]: APR_HepG2_P-H2AX_24hr: Apredica 24-hour HepG2 Assay for H2AX Phosphorylation (AID 2282920). As to conditions: high-content imaging, actives raise or lower the signal. The gist of the method:
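HepG2 human liver cells were exposed for 24 hr to compounds at 0.39–200 uM in duplicate, with 0.5% v/v DMSO final. Fixed cells were immunostained for phospho-histone H2A.x plus Hoechst 33342, imaged by HCS fluorescence, and fitted bidirectionally against DMSO.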

Experiment [15] is described as follows: APR_HepG2_StressKinase_72hr: Apredica 72-hour HepG2 Assay for Stress Kinase (AID 2282921). As to conditions: HepG2 stress kinase (phospho-c-Jun) imaging, actives raise or lower the signal. The gist of the method:
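Stress kinase signal is phospho-c-Jun immunofluorescence (1:500 primary, Cy3 secondary) in fixed, permeabilized human HepG2 cells imaged at 20x. Exposure lasted 72 hr over ten concentrations from 0.39 to 200 uM, 0.5% DMSO, in duplicate. Bidirectional fit versus DMSO.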

A short description of experiment [16]: APR_HepG2_StressKinase_24hr: Apredica 24-hour HepG2 Assay for Stress Kinase (AID 2282922). The note with it: HepG2 stress kinase (phospho-c-Jun) imaging, actives raise or lower the signal. The gist of the method: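 After 24 hr compound treatment (up to 200 uM, final DMSO 0.5% v/v), HepG2 cells are fixed and multiplex-labeled; phospho-c-Jun intensity is captured by high-content fluorescence imaging and analyzed relative to DMSO.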

Experiment [17] is described as follows: APR_HepG2_p53Act_72hr: Apredica 72-hour HepG2 Assay for p53 Activation (AID 2282923).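 Note: average cellular p53 protein immunofluorescence intensity in HepG2 cells.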 As to conditions: high-content imaging, actives raise or lower the signal. Put shortly:
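After 72 h with compound (ten points, 0.39 to 200 uM, final DMSO 0.5% v/v), fixed HepG2 cells were labelled with sheep anti-p53 and Hoechst 33342 and imaged; gain or loss versus DMSO scored.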

Experiment [18] is described as follows: APR_HepG2_MitoMass_72hr: Apredica 72-hour HepG2 Assay for Mitochondrial Mass (AID 2282924).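 Note: MitoTracker Red CMXRos stain intensity per cell imaged as mitochondrial mass.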 The note with it: high-content imaging, actives raise or lower the signal. Put shortly:
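Steps: treat HepG2 72 hr (0.39–200 uM, duplicate wells); load MitoTracker Red CMXRos, 250 nM, 30 min; fix with 3.7% formaldehyde, permeabilise with 0.5% Triton X-100; capture images, nuclei via Hoechst 33342; fit bidirectionally against DMSO.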

A short description of experiment [19]: APR_HepG2_NuclearSize_72hr: Apredica 72-hour HepG2 Assay for Nuclear Size (AID 2282925). The note with it: high-content imaging, actives raise or lower the signal. The gist of the method: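 Compounds (0.39–200 uM, final DMSO 0.5%) were applied to HepG2 for 72 hr. Cells were then formaldehyde-fixed, permeabilized and labelled with Hoechst 33342. Nuclear diameter was quantified from six images per well.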

Experiment [20] in a line: APR_HepG2_CellCycleArrest_24hr: Apredica 24-hour HepG2 Assay for Cell Cycle Arrest (AID 2282905).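 Note: cell cycle arrest scored as ratio of 2N to 4N nuclear DNA content.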 As to conditions: imaging, actives raise or lower the signal. Put shortly: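 After 24 h exposure at 0.39–200 uM in 0.5% DMSO, fixed cells received Hoechst 33342 staining. Imaging quantified per-nucleus DNA content; gain or loss fitted against DMSO controls.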

The source made the active and inactive calls. Rule for the calls: active = hit-call score of the fitted dose curve at least 0.9, where 1 is the maximum; inactive = score below 0.9.

A word on the AC50: it is the midpoint of the concentration-response curve, whichever way the signal moves. With `CC(C)(C)C(O)(CCc1ccc(Cl)cc1)Cn1cncn1` (stereo unspecified), the call in experiment [1], in experiment [5], in [11] and in [19] was inactive. Besides, the concentration at half-maximal activity (AC50) is 104 µM (active) in [2]; 115 µM (active) in [3]; 107 µM (active) in experiment [4]; 124 µM (active) in [6]; 110 µM (active) in experiment [7]; 102 µM (active) in experiment [8]. Further, the half-maximal activity concentration (AC50) in experiment [9] is 116 µM (active); in experiment [10], 111 µM (active); in experiment [12] it was 99.6 µM (active); in experiment [13], 107 µM (active); in [14], 113 µM (active); in experiment [15], 113 µM (active). Moreover, the values for the AC50 in experiment [16], in experiment [17] and in [18] were 108 µM (active), 121 µM (active) and 105 µM (active), respectively.

With `CCNS(=O)(=O)C(F)(F)C(F)(F)C(F)(F)C(F)(F)C(F)(F)C(F)(F)C(F)(F)C(F)(F)F`, the concentration at half-maximal activity (AC50) was 25.2 µM (active) in [20]; 38.9 µM (active) in experiment [2]; 56 µM (active) in [3]; 46.3 µM (active) in experiment [4]; 103 µM (active) in [5]; 36.4 µM (active) in [8]. In addition, the AC50 in [9] is 81.5 µM (active); in experiment [10], 100 µM (active); in experiment [11] it was 91.2 µM (active); in experiment [12], 72.5 µM (active); in [13], 77.6 µM (active); in experiment [14] it was 68.5 µM (active). The half-maximal activity concentration (AC50) in experiment [15] was 112 µM (active). Besides, the compound was classed as inactive in experiment [1], in [6], in [16] and in [18].

On to `Cc1ccc(N)c(N)c1`, for which the compound was called inactive in experiment [1], in [2], in experiment [3], in experiment [4], in [5] and in experiment [6]. Also, the compound was called inactive in experiment [7], in [8], in [9], in experiment [10], in experiment [11] and in [12]. Besides, the compound was called inactive in experiment [14], in experiment [15], in experiment [16], in experiment [17], in experiment [18] and in experiment [19].

For `CCC(C)c1ccc(O)cc1` (stereo unspecified), the outcome in experiment [1], in experiment [2], in experiment [3], in experiment [4], in experiment [5] and in experiment [6] was inactive. In addition, the outcome in experiment [7], in experiment [8], in experiment [9], in [10], in experiment [11] and in experiment [12] was inactive. In addition, the result in experiment [14], in experiment [15], in experiment [16], in [17] and in experiment [18] was inactive.

The values are drawn from PubChem BioAssay (EPA / NIEHS).
